Laboratory results taken from paper PMC8222333, “AsCas12a ultra nuclease facilitates the rapid generation of therapeutic cell medicines”.

B1: ACAG (dsDNA)
DNA 1: GCTATCTAGTGCTCAGTACGCACTGACAGAGGAAACTTCTGGCAGGACCAGGTCATGAGATCGGAAGAGCACACGTCTGAACTCCAGTCA
DNA 2: TGACTGGAGTTCAGACGTGTGCTCTTCCGATCTCATGACCTGGTCCTGCCAGAAGTTTCCTCTGTCAGTGCGTACTGAGCACTAGATAGC
RNA: AAUUUCUACUCUUGUAGAUAGGAAACUUCUGGCAGGACC
B2: AGCT (dsDNA)
DNA 1: GCTATCTAGTGCTCAGTACGCACTGAGCTAGGAAACTTCTGGCAGGACCAGGTCATGAGATCGGAAGAGCACACGTCTGAACTCCAGTCA
DNA 2: TGACTGGAGTTCAGACGTGTGCTCTTCCGATCTCATGACCTGGTCCTGCCAGAAGTTTCCTAGCTCAGTGCGTACTGAGCACTAGATAGC
RNA: AAUUUCUACUCUUGUAGAUAGGAAACUUCUGGCAGGACC
B3: ACGA (dsDNA)
DNA 1: GCTATCTAGTGCTCAGTACGCACTGACGAAGGAAACTTCTGGCAGGACCAGGTCATGAGATCGGAAGAGCACACGTCTGAACTCCAGTCA
DNA 2: TGACTGGAGTTCAGACGTGTGCTCTTCCGATCTCATGACCTGGTCCTGCCAGAAGTTTCCTTCGTCAGTGCGTACTGAGCACTAGATAGC
RNA: AAUUUCUACUCUUGUAGAUAGGAAACUUCUGGCAGGACC
B4: AGGC (dsDNA)
DNA 1: GCTATCTAGTGCTCAGTACGCACTGAGGCAGGAAACTTCTGGCAGGACCAGGTCATGAGATCGGAAGAGCACACGTCTGAACTCCAGTCA
DNA 2: TGACTGGAGTTCAGACGTGTGCTCTTCCGATCTCATGACCTGGTCCTGCCAGAAGTTTCCTGCCTCAGTGCGTACTGAGCACTAGATAGC
RNA: AAUUUCUACUCUUGUAGAUAGGAAACUUCUGGCAGGACC
B5: AGAT (dsDNA)
DNA 1: GCTATCTAGTGCTCAGTACGCACTGAGATAGGAAACTTCTGGCAGGACCAGGTCATGAGATCGGAAGAGCACACGTCTGAACTCCAGTCA
DNA 2: TGACTGGAGTTCAGACGTGTGCTCTTCCGATCTCATGACCTGGTCCTGCCAGAAGTTTCCTATCTCAGTGCGTACTGAGCACTAGATAGC
RNA: AAUUUCUACUCUUGUAGAUAGGAAACUUCUGGCAGGACC
B6: AGAG (dsDNA)
DNA 1: GCTATCTAGTGCTCAGTACGCACTGAGAGAGGAAACTTCTGGCAGGACCAGGTCATGAGATCGGAAGAGCACACGTCTGAACTCCAGTCA
DNA 2: TGACTGGAGTTCAGACGTGTGCTCTTCCGATCTCATGACCTGGTCCTGCCAGAAGTTTCCTCTCTCAGTGCGTACTGAGCACTAGATAGC
RNA: AAUUUCUACUCUUGUAGAUAGGAAACUUCUGGCAGGACC
B7: ACCG (dsDNA)
DNA 1: GCTATCTAGTGCTCAGTACGCACTGACCGAGGAAACTTCTGGCAGGACCAGGTCATGAGATCGGAAGAGCACACGTCTGAACTCCAGTCA
DNA 2: TGACTGGAGTTCAGACGTGTGCTCTTCCGATCTCATGACCTGGTCCTGCCAGAAGTTTCCTCGGTCAGTGCGTACTGAGCACTAGATAGC
RNA: AAUUUCUACUCUUGUAGAUAGGAAACUUCUGGCAGGACC
B8: ACGG (dsDNA)
DNA 1: GCTATCTAGTGCTCAGTACGCACTGACGGAGGAAACTTCTGGCAGGACCAGGTCATGAGATCGGAAGAGCACACGTCTGAACTCCAGTCA
DNA 2: TGACTGGAGTTCAGACGTGTGCTCTTCCGATCTCATGACCTGGTCCTGCCAGAAGTTTCCTCCGTCAGTGCGTACTGAGCACTAGATAGC
RNA: AAUUUCUACUCUUGUAGAUAGGAAACUUCUGGCAGGACC
B9: ACCC (dsDNA)
DNA 1: GCTATCTAGTGCTCAGTACGCACTGACCCAGGAAACTTCTGGCAGGACCAGGTCATGAGATCGGAAGAGCACACGTCTGAACTCCAGTCA
DNA 2: TGACTGGAGTTCAGACGTGTGCTCTTCCGATCTCATGACCTGGTCCTGCCAGAAGTTTCCTGGGTCAGTGCGTACTGAGCACTAGATAGC
RNA: AAUUUCUACUCUUGUAGAUAGGAAACUUCUGGCAGGACC
B10: AGCG (dsDNA)
DNA 1: GCTATCTAGTGCTCAGTACGCACTGAGCGAGGAAACTTCTGGCAGGACCAGGTCATGAGATCGGAAGAGCACACGTCTGAACTCCAGTCA
DNA 2: TGACTGGAGTTCAGACGTGTGCTCTTCCGATCTCATGACCTGGTCCTGCCAGAAGTTTCCTCGCTCAGTGCGTACTGAGCACTAGATAGC
RNA: AAUUUCUACUCUUGUAGAUAGGAAACUUCUGGCAGGACC
B11: ATCG (dsDNA)
DNA 1: GCTATCTAGTGCTCAGTACGCACTGATCGAGGAAACTTCTGGCAGGACCAGGTCATGAGATCGGAAGAGCACACGTCTGAACTCCAGTCA
DNA 2: TGACTGGAGTTCAGACGTGTGCTCTTCCGATCTCATGACCTGGTCCTGCCAGAAGTTTCCTCGATCAGTGCGTACTGAGCACTAGATAGC
RNA: AAUUUCUACUCUUGUAGAUAGGAAACUUCUGGCAGGACC
B12: AGCA (dsDNA)
DNA 1: GCTATCTAGTGCTCAGTACGCACTGAGCAAGGAAACTTCTGGCAGGACCAGGTCATGAGATCGGAAGAGCACACGTCTGAACTCCAGTCA
DNA 2: TGACTGGAGTTCAGACGTGTGCTCTTCCGATCTCATGACCTGGTCCTGCCAGAAGTTTCCTTGCTCAGTGCGTACTGAGCACTAGATAGC
RNA: AAUUUCUACUCUUGUAGAUAGGAAACUUCUGGCAGGACC
B13: ATAC (dsDNA)
DNA 1: GCTATCTAGTGCTCAGTACGCACTGATACAGGAAACTTCTGGCAGGACCAGGTCATGAGATCGGAAGAGCACACGTCTGAACTCCAGTCA
DNA 2: TGACTGGAGTTCAGACGTGTGCTCTTCCGATCTCATGACCTGGTCCTGCCAGAAGTTTCCTGTATCAGTGCGTACTGAGCACTAGATAGC
RNA: AAUUUCUACUCUUGUAGAUAGGAAACUUCUGGCAGGACC
B14: ACGT (dsDNA)
DNA 1: GCTATCTAGTGCTCAGTACGCACTGACGTAGGAAACTTCTGGCAGGACCAGGTCATGAGATCGGAAGAGCACACGTCTGAACTCCAGTCA
DNA 2: TGACTGGAGTTCAGACGTGTGCTCTTCCGATCTCATGACCTGGTCCTGCCAGAAGTTTCCTACGTCAGTGCGTACTGAGCACTAGATAGC
RNA: AAUUUCUACUCUUGUAGAUAGGAAACUUCUGGCAGGACC
B15: AGCC (dsDNA)
DNA 1: GCTATCTAGTGCTCAGTACGCACTGAGCCAGGAAACTTCTGGCAGGACCAGGTCATGAGATCGGAAGAGCACACGTCTGAACTCCAGTCA
DNA 2: TGACTGGAGTTCAGACGTGTGCTCTTCCGATCTCATGACCTGGTCCTGCCAGAAGTTTCCTGGCTCAGTGCGTACTGAGCACTAGATAGC
RNA: AAUUUCUACUCUUGUAGAUAGGAAACUUCUGGCAGGACC
B16: AGAC (dsDNA)
DNA 1: GCTATCTAGTGCTCAGTACGCACTGAGACAGGAAACTTCTGGCAGGACCAGGTCATGAGATCGGAAGAGCACACGTCTGAACTCCAGTCA
DNA 2: TGACTGGAGTTCAGACGTGTGCTCTTCCGATCTCATGACCTGGTCCTGCCAGAAGTTTCCTGTCTCAGTGCGTACTGAGCACTAGATAGC
RNA: AAUUUCUACUCUUGUAGAUAGGAAACUUCUGGCAGGACC
B17: ATCC (dsDNA)
DNA 1: GCTATCTAGTGCTCAGTACGCACTGATCCAGGAAACTTCTGGCAGGACCAGGTCATGAGATCGGAAGAGCACACGTCTGAACTCCAGTCA
DNA 2: TGACTGGAGTTCAGACGTGTGCTCTTCCGATCTCATGACCTGGTCCTGCCAGAAGTTTCCTGGATCAGTGCGTACTGAGCACTAGATAGC
RNA: AAUUUCUACUCUUGUAGAUAGGAAACUUCUGGCAGGACC

What follows are binders tested against dAsCas12a S542R (Acidaminococcus sp., UniProt U2UMQ6 1-1307, S542R;D908A;E993A;D1235A) (assay: Spec-seq (native PAGE EMSA with sequencing of bound and unbound); 25 mM Tris-HCl pH 7.4, 150 mM KCl, 5 mM MgCl2, 10% glycerol, 1 mM DTT, 40 ng/uL salmon sperm DNA; 400 nM Cas12a, 480 nM crRNA, 50 nM library, 37 C 1 h; native PAGE at room temperature; high values mean tight binding). Settings: protein: recombinant.
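Note: relative affinity from the bound to unbound sequence frequency ratio in Spec-seq.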

| Binder | binding signal [lnKA] |
| --- | --- |
| B1 | -8.64 |
| B2 | -8.99 |
| B3 | -8.68 |
| B4 | -8.3 |
| B5 | -8.54 |
| B6 | -8.48 |
| B7 | -6.71 |
| B8 | -8.37 |
| B9 | -5.2 |
| B10 | -8.91 |
| B11 | -6.64 |
| B12 | -8.4 |
| B13 | -8.39 |
| B14 | -8.74 |
| B15 | -8.34 |
| B16 | -8.52 |
| B17 | -4.3 |

The binders below were run against d-enCas12a (Acidaminococcus sp., UniProt U2UMQ6 1-1307, E174R;S542R;K548R;D908A;E993A;D1235A) in the same assay as above. Settings: protein: recombinant.

| Binder | binding signal [lnKA] |
| --- | --- |
| B1 | -5.79 |
| B2 | -4.97 |
| B3 | -5.84 |
| B4 | -5.79 |
| B5 | -5.75 |
| B6 | -5.79 |
| B7 | -4.92 |
| B8 | -6.05 |
| B9 | -2.44 |
| B10 | -4.77 |
| B11 | -3.44 |
| B12 | -3.23 |
| B13 | -4.61 |
| B14 | -5.85 |
| B15 | -2.31 |
| B16 | -5.69 |
| B17 | -0.902 |

What follows are binders tested against d-enCas12a-Ultra (Acidaminococcus sp., UniProt U2UMQ6 1-1307, E174R;S542R;K548R;M537R;F870L;D908A;E993A;D1235A) in the same assay as above. Settings: protein: recombinant.

| Binder | binding signal [lnKA] |
| --- | --- |
| B1 | -3.45 |
| B2 | -1.83 |
| B3 | -3.39 |
| B4 | -3.34 |
| B5 | -3.47 |
| B6 | -3.32 |
| B7 | -1.45 |
| B8 | -3.43 |
| B9 | -0.482 |
| B10 | -1.73 |
| B11 | -0.793 |
| B12 | -0.786 |
| B13 | -1.84 |
| B14 | -3.49 |
| B15 | -0.527 |
| B16 | -3.24 |
| B17 | -0.294 |
